Test results from PubChem BioAssay AID612 (The Scripps Research Institute Molecular Screening Center, 2007).
Out of some 62,000 compounds screened, about 420 (0.68%) were called active. For the sample, actives were picked, then their nearest neighbours and some compounds at random. Values without a mark were called inactive.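 How the source made its calls: active means inhibition above the mean of all tested compounds plus 3 SD (cut at about 43% in these data); inactive means the rest.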

The molecules below were run against 5-hydroxytryptamine receptor 1A (Homo sapiens) (UniProt P08908) (assay: blockade of serotonin HTR1A receptor – cell-based, CHO, Ga15 NFAT-bla reporter, primary screen (AID 612;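 further: receptor stimulated by 5-CT agonist at 100 nM near EC80; beta-lactamase reporter measured by ratiometric fluorescence of a cleavable substrate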)). Settings: CHO 5-HT1a Ga15 NFAT-bla reporter, antagonist mode; at 10 µM; stronger effect = higher value.
Sequence of 5-hydroxytryptamine receptor 1A (Homo sapiens) (P08908 whole entry, looked up): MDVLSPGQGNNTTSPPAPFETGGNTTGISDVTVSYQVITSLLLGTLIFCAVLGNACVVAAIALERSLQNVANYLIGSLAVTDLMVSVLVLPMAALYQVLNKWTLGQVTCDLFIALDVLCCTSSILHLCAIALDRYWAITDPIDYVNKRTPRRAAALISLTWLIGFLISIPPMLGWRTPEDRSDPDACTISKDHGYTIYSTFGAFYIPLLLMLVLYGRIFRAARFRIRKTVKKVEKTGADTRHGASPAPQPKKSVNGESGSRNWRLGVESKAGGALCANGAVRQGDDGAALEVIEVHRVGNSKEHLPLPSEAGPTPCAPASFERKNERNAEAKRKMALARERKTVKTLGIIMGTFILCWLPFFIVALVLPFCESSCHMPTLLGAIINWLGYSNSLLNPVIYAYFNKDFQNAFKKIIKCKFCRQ
Molecule O=C(O)c1cscn1 has an inhibition of -20.4%.
COc1ccccc1N1CCN(Cc2nnnn2CCc2ccccc2)CC1 was tested, and the inhibition was 5.1%.
O=C1c2cccnc2C(=O)N1Cc1cccs1 showed an inhibition of -0.8%.
Cc1nc(C)c2c(c1C(F)(F)F)-c1ccccc1C2(F)F gave an inhibition of -9.3%.
In the case of CC(=NC1CCN(Cc2ccccc2)CC1)c1c(O)[nH]c(=O)[nH]c1=O, the inhibition is reported as -6.7%.
In the case of CCN1CCN(Cc2c(O)ccc3c(=O)c(-c4ccc(OC)c(OC)c4)c(C(F)(F)F)oc23)CC1, the inhibition is reported as 4.3%.
Work on O=C(/C(=N\O)n1cncn1)c1ccc(Br)cc1Br yielded an inhibition of -1.8%.
Molecule CS(=O)(=O)c1ccc2nc(NC(=O)C3C4C=CC(C4)C3C(=O)O)sc2c1 (centres undefined) has an inhibition of -0.7%.
For CCOC(=O)Cn1c2c(c(-c3ccccc3OC)cc1=O)CCCC2, the inhibition was 17.8%.
Work on CCOC(=O)C1CCCN(C(=O)CN(c2ccc(OC)cc2)S(=O)(=O)c2c(C)noc2C)C1 (centres undefined) yielded an inhibition of -9.3%.
Cc1cc(C(=O)Nc2c(C)n(C)n(-c3ccccc3)c2=O)cs1 was tested, and the inhibition was 5.4%.
With CCn1c(CSc2nncn2-c2ccc(OC)cc2)nc2cc(S(=O)(=O)N(C)C)ccc21 the inhibition was 0.4%.
Work on c1csc(-c2cn3c(n2)SCC3)c1 yielded an inhibition of 5.5%.
O=S(=O)(c1ccc(Sc2nnc3ccccn23)nc1)N1CCOCC1 gave an inhibition of -7.8%.
With C=CCNc1nnc(C)c2ccccc12 the inhibition was 0.9%.
Work on CC(C)Cc1cc(C(=O)Nc2cc(Br)ccc2O)no1 yielded an inhibition of 17.4%.
For COc1ccc(CNC(=O)C2CCN(S(=O)(=O)N3CCOCC3)CC2)cc1, the inhibition was 5.7%.
O=C(CCCn1c(SCC(=O)c2ccc(F)cc2)nc2ccccc2c1=O)NCc1ccco1 gave an inhibition of 7.8%.
Cc1ccc(S(=O)(=O)N2CCOCC2)cc1C(=O)NCc1ccc(F)cc1 was tested, and the inhibition was 3.3%.
In the case of Cc1ccc(-c2noc(CN3CCN(Cc4ccccc4)CC3)n2)cc1, the inhibition is reported as -3.3%.
With CCCCNC(=O)c1ccccc1NC(=O)c1ccccc1N(C)S(C)(=O)=O the inhibition was -13.1%.
In the case of N#CC1=C(N)C(C#N)(C#N)[C@H](c2ccsc2)[C@H]2COCC=C12, the inhibition is reported as -8.8%.
Molecule COC(=O)c1ccc(CSc2nncn2C)cc1 has an inhibition of -0.1%.
Molecule Cc1ccc2nc(NC(=O)C3CCN(S(=O)(=O)c4ccc5c(c4)oc(=O)n5C)CC3)sc2c1 has an inhibition of 1.8%.
In the case of CCOC(=O)CSc1nc2c(sc(=S)n2CCc2ccccc2)c(=O)n1Cc1ccco1, the inhibition is reported as 58.2% (active).
CCOc1cc(CN2CCN(C(=O)CC(C)C)CC2)ccc1OC showed an inhibition of -2.9%.
Molecule Clc1ccc(C=NC23CN4CN(CN(C4)C2)C3)cc1 has an inhibition of -6.9%.
COc1ccccc1N1CCN(C(=O)CN(Cc2ccc(Cl)cc2)S(C)(=O)=O)CC1 gave an inhibition of 17.7%.
For CCCOc1ccccc1C1CC(=O)Nc2cc3c(cc21)OCO3 (centres undefined), the inhibition was 54.2% (active).
Work on CC1CCCC(C)N1CCCNC(=O)c1cc2c(=O)n(C)c3ccccc3c2n1C (centres undefined) yielded an inhibition of 1.7%.
With COCCn1nnnc1C(c1cc2ccc(OC)cc2[nH]c1=O)N1CCc2ccccc2C1 (centres undefined) the inhibition was 1.8%.
Molecule O=C(Nc1ccc(-c2nnc(-c3ccccc3)o2)cc1)C1CCCO1 (centres undefined) has an inhibition of 9.7%.
In the case of CC1CCN(c2oc(-c3ccccc3F)nc2C#N)CC1, the inhibition is reported as 13.1%.
With Cc1noc(C)c1S(=O)(=O)NCCc1ccc(S(N)(=O)=O)cc1 the inhibition was -7.6%.
CCOC(=O)c1ccc(NC(=O)CSc2ncccn2)cc1 was tested, and the inhibition was -16.8%.
O=C(CCc1ccccc1)Nc1cccc(-c2nnc(-c3ccco3)o2)c1 showed an inhibition of 10%.
With COc1ccc(C(C(O)C(=O)c2c[nH]c3ccccc23)N2CCN(c3ccccc3)CC2)cc1 (centres undefined) the inhibition was 43.9% (active).
Work on CCCCn1c(SCC(=O)N2CCC(C(=O)OCC)CC2)nc2cc(S(N)(=O)=O)ccc21 yielded an inhibition of 5.5%.
For CC(=O)c1c(N)n(C)c(=O)n(C)c1=O, the inhibition was 1.2%.
C/C(=N\O)C1(C)N(O)C(C)(C)C(c2ccc(Br)cc2)=[N+]1[O-] (centres undefined) showed an inhibition of -14.2%.
For CN1CCN(C(=O)C2C3C=CC(C3)C2C(=O)O)CC1 (centres undefined), the inhibition was -4%.
COc1ccccc1-n1cnc2cc(NS(=O)(=O)c3ccccc3)ccc21 showed an inhibition of 26.7%.
For COc1ccc(-c2cc(C(F)(F)F)nc(S(C)(=O)=O)n2)cc1OC, the inhibition was 78.1% (active).
Cc1ccc2c(C(=O)CN3CCCC3)c(C)[nH]c2c1 gave an inhibition of 14.4%.
CCOC(=O)CSc1nnc(CNC(=O)c2ccco2)n1-c1ccc(F)cc1 gave an inhibition of 5.9%.
Work on Cc1noc(C)c1S(=O)(=O)N(CC(=O)Nc1ccc2c(c1)OCCO2)c1ccc(C(C)C)cc1 yielded an inhibition of 2%.
Work on Cc1ccnc(SCCn2c(Br)nc3c2c(=O)[nH]c(=O)n3C)n1 yielded an inhibition of -4.8%.
Molecule O=C(CSCc1cccs1)N1CCCC1 has an inhibition of -5.9%.
For CCC1C(C#N)=C(SC)NC2=C1C(=O)CC(C)(C)C2 (centres undefined), the inhibition was 0.2%.
Molecule CN(CCC#N)c1ncnc2scc(-c3ccccc3)c12 has an inhibition of 11.5%.
For c1ccc(-c2cn3cccnc3n2)cc1, the inhibition was -0.3%.
Molecule Cc1ccc(-n2c(Cc3cccs3)nnc2SCC(=O)OC(C)C)cc1 has an inhibition of 8.6%.
Work on CC(C)NS(=O)(=O)c1ccc(CCC(=O)N2CCOCC2)cc1 yielded an inhibition of -10.5%.
Molecule O=S(=O)(NCc1ccccc1Cl)c1cnc[nH]1 has an inhibition of -4.7%.
Cc1ccc(-c2noc(CCC(=O)Nc3ccccc3N3CCN(C)CC3)n2)cc1 gave an inhibition of 5.2%.
COC(=O)c1ccc(NC(=O)CSc2nnc(Cc3cccn3C)n2-c2ccc(F)cc2)cc1 was tested, and the inhibition was 3.3%.
CCOC(=O)CSc1nc2c(c(=O)n(C)c(=O)n2C)n1Cc1ccccc1F showed an inhibition of -3.1%.
With CC12CN(Cc3ccccc3)CC(C)(CN(Cc3ccccc3)C1)C2=NO the inhibition was 50.1% (active).
With CC1Cc2ccccc2N1C(=O)CSc1nnc(-c2ccc(S(=O)(=O)N3CCCCC3)cc2)o1 (centres undefined) the inhibition was 1.4%.
CN1CCN(S(=O)(=O)c2ccc(NC(=O)C3CCCO3)cc2)CC1 (centres undefined) showed an inhibition of -0.1%.
CC1CSc2nnc(CCc3ccccc3)n21 (centres undefined) showed an inhibition of 5.7%.
For Cc1ccc(N2C(=O)c3ccccc3C2(O)c2ncc[nH]2)cc1 (centres undefined), the inhibition was 3.5%.
Molecule O=C(O)CC(Cn1cnnn1)c1ccccc1 (centres undefined) has an inhibition of 0.4%.
COc1ccc(S(=O)(=O)N2CCOCC2)cc1C(=O)Nc1nc2ccccc2s1 showed an inhibition of -17.7%.
For COc1ccccc1C(=O)Oc1ccc(N2C(=O)CCC2=O)cc1, the inhibition was -3.5%.
CCOC(=O)C1CCN(Cc2coc3ccc(Cl)cc3c2=O)CC1 was tested, and the inhibition was 5%.
Work on COC(=O)Cc1c(C)c2ccc(OCC(=O)NCc3ccc4c(c3)OCO4)cc2oc1=O yielded an inhibition of 12.5%.
CCn1c(SCC(=O)Nc2nccs2)nnc1-c1ccncc1 showed an inhibition of -5%.
With CCc1nnc(NC(=O)c2nc3nccc(C)n3n2)s1 the inhibition was -1.7%.
With CC(=O)c1sc2nc(SCC(=O)N3CCCCC3)[nH]c(=O)c2c1C the inhibition was -6.6%.
In the case of CCOc1ccc2[nH]c(=O)c(C(c3nnnn3CCOC)N3CCOCC3)cc2c1 (centres undefined), the inhibition is reported as -1.9%.
COc1cc2[nH]c(=S)n(CCN3CCCCC3C)c(=O)c2cc1OC (centres undefined) gave an inhibition of 2.5%.
COc1ccc(N2C(=O)C3CCCN3C2c2cccs2)cc1 (centres undefined) showed an inhibition of 19.9%.
For Nc1nonc1-c1nc2ccccc2n1Cc1ccc(F)cc1, the inhibition was 48% (active).
Work on CCn1nnc(NC(=O)c2cc(Cl)c(OC)c(Cl)c2)n1 yielded an inhibition of -4.7%.
In the case of COc1ccc(OC)c(C(=O)CSc2nnc(-c3cccs3)o2)c1, the inhibition is reported as -4.9%.
In the case of O=C(C1CC1)N1CCN=C1SCc1ccc(Cl)cc1, the inhibition is reported as 13%.
CCN(CC)S(=O)(=O)c1cccc(C(=O)Nc2ccccc2)c1 gave an inhibition of 16.2%.
Cc1ccc(-n2nc3c(c2NC(=O)c2ccc4c(c2)OCO4)CSC3)c(C)c1 gave an inhibition of 9%.
COC(=O)c1ccc(/C=N\n2c(C)nnc2C)cc1 gave an inhibition of 0.3%.
CCOc1cc(C(=O)N2CCc3cc(OC)c(OC)cc3C2)ccc1OC(F)F was tested, and the inhibition was 60.5% (active).
With COc1cccc(NC(=O)Nc2nnc(N3CCCCC3C)s2)c1 (centres undefined) the inhibition was 35.8%.
Work on CCOC(=O)N1CCN(C(=O)C2CCCN(c3ncnc4c3sc3cccc(F)c34)C2)CC1 (centres undefined) yielded an inhibition of 7.8%.
Cn1nc(-c2ccc(N3CCOCC3)c(NC(=O)c3ccccc3)c2)c2ccccc2c1=O was tested, and the inhibition was 26.6%.
In the case of CC(=O)C1C(c2cccc(Oc3ccccc3)c2)NC(=O)NC1(O)C(F)(F)F (centres undefined), the inhibition is reported as -16.2%.
For O=C(NCc1ccc2c(c1)OCO2)C1CCCN(S(=O)(=O)c2cccs2)C1 (centres undefined), the inhibition was -2.9%.
CCOC(=O)CN1CC23C=CC(O2)C(C(=O)Nc2ccc(F)cc2)C3C1=O (centres undefined) showed an inhibition of -5.1%.
Work on COc1ccc(C(CNC(=O)c2cccnc2SC)N2CCOCC2)cc1 (centres undefined) yielded an inhibition of 5.3%.
In the case of c1csc(-c2nc(-c3ccncc3)no2)c1, the inhibition is reported as -12.8%.
Cc1ccc(C)c(NC(=O)C2CC(=O)N(C(C)C)C2)c1 (centres undefined) was tested, and the inhibition was -1.5%.
CN(CCCNC(=O)CN1C(=O)CC(C)(C)S(=O)(=O)c2ccccc21)C1CCCCC1 was tested, and the inhibition was -7.9%.
Work on CCCCOc1ccc(C(C)(O)CCN2CCOCC2)cc1 (centres undefined) yielded an inhibition of 8.9%.
With O=C(C1=C(O)C(=O)N(c2ncccn2)C1c1cccs1)c1ccco1 (centres undefined) the inhibition was 11.8%.
In the case of Cn1c(C(=O)NCCCN2CCN(c3cccc(Cl)c3)CC2)cc2c(=O)n(C)c3ccccc3c21, the inhibition is reported as 47.4% (active).
Molecule O=S(=O)(NCc1ccccn1)c1ccc(F)cc1 has an inhibition of -4.1%.
Cc1noc(C)c1S(=O)(=O)N1CCCC(C(=O)Nc2nccs2)C1 (centres undefined) gave an inhibition of -3.8%.
In the case of COCCNC(=O)Cn1cc2c(n1)CCCCC2, the inhibition is reported as -1.6%.
Molecule Cc1ccc(CNC(=O)CCCNC(=O)c2ccc(Cl)cc2)n1C has an inhibition of -4.8%.
Molecule CSCC[C@H](NC(=O)NCc1cccs1)C(=O)O has an inhibition of 4.7%.
